# Screens deposited in PubChem by several laboratories.
# PP5 inh: PP5 (human) phosphatase inhibition. P53041. 0.18% of 320,000 active. purified PP5c, OMFP substrate fluorescence. inhibition, % at 6.7 µM. AID 1987;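 active means inhibition above the campaign's mean inhibition across all tested compounds plus 3 SD, cut at about 9.5% in these data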;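 further: 0% = DMSO only and 100% = 100 µM cantharidin control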
# CSC inhib: blocks cancer stem cells | cancer stem cell-like cells viability, luminescence | inhibition, % at 7.5 µM | 1.1% of 300,000 active | AID 2717; in the data active means inhibition above about 75%; inconclusive means no clear call, values can overlap the other calls; tested in HMLE shEcad cells
# PP1 counter: PP1-alpha (human) inhibition in PP5 counter-screen. P62136. purified PP1alpha, OMFP fluorescence. inhibition, % at 6.7 µM. 0.9% of 320,000 active. AID 2235;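 active means inhibition above the mean inhibition of all tested compounds plus 3 SD, computed separately for each screening campaign, cut at about 15% in these data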
# Target sequence (P62136 whole entry, looked up): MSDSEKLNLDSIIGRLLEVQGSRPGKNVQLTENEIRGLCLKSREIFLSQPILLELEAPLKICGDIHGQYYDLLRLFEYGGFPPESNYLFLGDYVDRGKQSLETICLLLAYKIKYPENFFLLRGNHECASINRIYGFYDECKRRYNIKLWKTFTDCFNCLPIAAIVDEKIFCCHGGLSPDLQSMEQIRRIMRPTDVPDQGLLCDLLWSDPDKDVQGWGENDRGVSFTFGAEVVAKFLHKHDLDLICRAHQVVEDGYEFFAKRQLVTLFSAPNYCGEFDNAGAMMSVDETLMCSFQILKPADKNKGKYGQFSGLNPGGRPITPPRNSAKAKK
# Calb FLC: affects C. albicans growth with fluconazole; C. albicans CaCi-2 (fluconazole-resistant clinical isolate) + fluconazole, Alamar Blue growth, 48 h; growth inhibition, % (concentration not given with the values); 0.57% of 300,000 active;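 active means growth inhibition above about 58% in most replicates, limit read from the data, passing the limit was not always enough; inconclusive means exactly half the replicates above a set limit; inactive means most replicates below a set limit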;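 further: all wells also contain fluconazole at 8 µg/ml as a sub-toxic cotreatment; 0% = median of DMSO wells and 100% = median of geldanamycin control wells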
# ALR inh: human ALR oxidase inhibition via reduced H2O2. P55789. purified ALR, DTT oxidation, H2O2 HRP-luminol luminescence. inhibition, % (test concentration not listed). 3.8% of 290,000 active. AID 485317;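 active means mean replicate inhibition above about 79%, with every replicate also reaching it, limit read from the data; inconclusive means only one of the two criteria met; inactive means mean below limit and not every replicate reaching it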
# Target sequence (P55789 whole entry, looked up): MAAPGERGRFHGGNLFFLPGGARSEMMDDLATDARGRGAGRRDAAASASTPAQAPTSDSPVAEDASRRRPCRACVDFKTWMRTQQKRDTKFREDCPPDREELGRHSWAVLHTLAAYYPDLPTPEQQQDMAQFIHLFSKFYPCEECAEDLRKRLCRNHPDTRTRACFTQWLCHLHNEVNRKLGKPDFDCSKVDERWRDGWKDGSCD
# Starred values were filed as active, the others as inactive; ? = inconclusive; . = no result shown. Most compounds without a hit are left out; they make up all but 5.4% or so of the library.
SMILES,PP5 inh,CSC inhib,PP1 counter,Calb FLC,ALR inh
CCNC(=O)N1c2ccc(OCC)cc2C(C)=CC1(C)C,0,-5,-5,34,88*
Cc1ccc(CN2CC(C(=O)Nc3ccc(C)cn3)CC2=O)cc1 (stereo not drawn),-3,-19,-5,-10,.
O=C(NC(NC(=S)Nc1ccccc1Cl)C(Cl)(Cl)Cl)c1cccc(Cl)c1 (stereo not drawn),5,111*,15,-26,-22
O=c1c(-c2ccc(O)cc2)coc2cc(OC3OC(CO)C(O)C(O)C3O)ccc12 (stereo not drawn),3,2,0,1,99*
C=CCc1cccc(/C=N/NC(=O)c2ccc3nc[nH]c3c2)c1O,4,94*,2,21,.
Cc1occc1C(=O)NNC(=S)Nc1cccc([N+](=O)[O-])c1,2,-2,0,-7,98*
Oc1ccc(C2CNCc3sccc32)cc1O (stereo not drawn),-1,-5,-2,.,98*
CCOc1cccc(/C=C2\NC(=S)N(c3ccccc3)C2=O)c1O,1,13,2,-3,?
O=C1CCCCN1CC(=O)N1CCCC(Nc2ccc(F)cc2)C1 (stereo not drawn),-2,-11,1,?,91*
COc1cc(-c2ccc3c(=O)c4ccccc4n(C)c3c2)cc(OC)c1OC,0,93*,0,-3,-2
COc1ccc(-c2ccc(-c3noc(-c4ccco4)n3)c(OC)n2)cc1,-1,-8,16*,-2,-7
CCCOc1ccc(C(=O)NNC(=S)NC(=O)c2ccco2)cc1,3,34,6,78*,50
Cn1c(SCC(=O)Nc2ccc(C(N)=O)cc2)nc2c(c1=O)SCC2,1,1,-2,2,99*
Cc1sc(N)c(C(=O)c2ccccc2Cl)c1C,4,-2,-2,2,99*
Cc1csc(Nc2ccccc2)[n+]1-c1ccccc1,0,-13,2,40,99*
CNc1c(N)c(=O)oc2ccccc12,3,-8,1,-9,93*
Cc1cccc(NC(=O)Cn2c(O)c(N=NC(=O)c3ccncc3)c3ccccc32)c1,0,14,1,5,-5
C/C(=N\NC(=O)c1nn(C)c(C)c1Br)c1ccc(NC(=O)C2CCCC2)cc1,.,-10,.,112*,-4
O=C(O)CSc1cccc[n+]1[O-],-2,-14,-4,-12,1
Cc1cc(S(=O)(=O)N2CCCCC2CCNC(=O)C(=O)NCc2cccnc2)ccc1F (stereo not drawn),-2,-10,-4,3,-1
CCC(=O)NC(=S)Nc1cccc(Cl)c1N1CCCCC1,-1,85*,1,28,0
CCC1(c2ccccc2)NC(=O)N(CC(=O)Nc2cc(S(=O)(=O)N3CCCCCC3)ccc2OC)C1=O (stereo not drawn),2,3,6,17,-5
COc1ccc(C(=O)CCN2CCc3cc(OC)c(OC)cc3C2)cc1,-2,7,4,0,98*
Cc1ccc2oc(=O)c(/C=C(\O)c3cccs3)nc2c1,4,2,-1,20,3
Cc1onc(-c2ccccc2)c1C(=O)Nc1sc2c(c1C#N)CCC(C)C2 (stereo not drawn),1,139*,2,11,4
SMILES,PP5 inh,CSC inhib,PP1 counter,Calb FLC,ALR inh
COc1ccc(C[C@H]2CN3C(=NC[C@@H]3C(C)C)N2CCNC(=O)CCC2CCCCC2)cc1,2,4,2,31,1
CN(C)C(=O)C(Sc1ccc(S(=O)(=O)N2CCCC2)cn1)c1ccccc1 (stereo not drawn),-1,.,-3,.,.
O=C1OC(c2ccccc2)=C/C1=C/N1CCOCC1,2,3,-2,0,-7
NC(=O)SCC(=O)Nc1ccc(Cl)c(Cl)c1,1,3,0,.,98*
COc1ccc(C2CC(c3ccccc3)=NN2c2ccccc2)c(C(=O)O)c1OC (stereo not drawn),1,-10,1,-32,99*
C/C(=N\NC(=S)Nc1cccc(C)c1)c1cc2ccccc2o1,3,14,2,-23,-10
CC1(O)CC(c2ccc(Cl)cc2)=NN1C(=O)c1ccc([N+](=O)[O-])cc1 (stereo not drawn),2,86*,0,95*,63
CCCOC(=O)/C(=C\c1ccc([N+](=O)[O-])o1)NC(=O)c1ccccc1,0,0,-10,89*,-9
CNC(=O)c1c(NC(=O)c2nc3ccccc3s2)sc2c1CCC2,2,15,0,8,97*
COC(=O)/C(=N/Nc1cccc(C)c1)N1CCCc2ccccc21,2,.,-2,46,99*
CC(C)CN(C(=O)COC(=O)c1ccc(C#N)cc1)C1CCS(=O)(=O)C1 (stereo not drawn),2,2,-2,.,-3
Cc1ccccc1-c1cc2nc(C)c(Cl)c(=O)n2[nH]1,1,6,-1,0,0
COC(=O)CSc1nc(-c2ccccc2)cc(-c2ccco2)c1C#N,-1,.,-1,5,95*
CC1(C)CC(=O)C(C(c2ccco2)C2C(=O)CC(C)(C)CC2=O)C(=O)C1,1,6,-2,?,83*
Cc1ccc(OCCn2c(C)c(/C=N/n3cnnc3)c3ccccc32)cc1,1,17,1,2,-1
CCOC(=O)C(=O)Nc1nc(-c2ccccc2)c(-c2ccccc2)o1,1,-14,11,10,88*
COc1ccc(OC)c(Cc2nnc(CCC(=O)N3CCCCC3c3nccs3)o2)c1 (stereo not drawn),-1,-12,1,3,-8
Cc1cccc(N/N=C/c2ccc(C)s2)c1,-1,8,11,-18,-12
c1ccc(-c2ccccc2OCCCN2CCCCCC2)cc1,3,43,4,90*,-7
CCc1ccccc1N(CC)C(=O)c1cn(CC)c(=O)c2cc(OC)c(OC)cc12,1,-6,-1,2,-4
C=CCNC(=S)Nc1ccc2nc(C)oc2c1,0,3,-2,-7,43
COc1cccc(OCC(O)CN2CCN(c3ccc(Cl)cc3)CC2)c1 (stereo not drawn),3,5,-2,-9,45
O=C(Sc1cccc2cccnc12)c1ccccc1Br,1,24,-4,112*,.
COc1ccc(N2CCN(C3CC(=O)N(C)C3=O)CC2)cc1 (stereo not drawn),2,-8,-4,0,45
